An excerpt weighted towards active compounds, which were near 5.7% of everything screened.
Myeloid diff MLP: induction of myeloid progenitor differentiation, primary screen, cell-based, flow cytometry, MLPCN library; actives 1% (n = 360,000); ER-HoxA9 myeloid progenitors, lysozyme-GFP differentiation; calls only at 10 µM; AID 624256, 2012;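 active means normalized GFP-positive differentiation at or above the plate's own cutoff, the solvent-only control mean plus 3 SD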;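 further: cells exposed to compound for four days before flow analysis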
FAS TE block: FAS thioesterase domain inhibitors, primary screen, biochemical, fluorescence intensity, uHTS; Fatty acid synthase (Homo sapiens), P49327; recombinant FAS-TE, OMFH fluorogenic substrate, fluorescence endpoint; inhibition, % at 15 µM; actives 0.67% (n = 360,000); AID 602261, 2012;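 active means compounds whose normalised, plate-corrected inhibition of enzyme fluorescence in the single-dose primary screen is 50% or more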;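 further: 0% = DMSO with enzyme and 100% = substrate without enzyme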
rCAG binder: binders of r(CAG) RNA repeats, primary screen, biochemical, fluorescence; r(CAG) RNA repeat, TO-PRO-1 dye displacement fluorescence; AID 651821, 2012; inhibition, % at 3 µM; actives 1.3% (n = 370,000);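 active means inhibition above the plate cutoff, the mean of all test compounds on that plate plus 3 SD, cut at about 35% in these data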;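 further: 0% = DMSO alone and 100% = 100 µM mitoxantrone as full dye displacement; higher means more dye released from RNA so lower well fluorescence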
MPTP block: mitochondrial permeability transition pore inhibitors, primary screen, biochemical, isolated mouse mitochondria, absorbance; inhibition, % at 10 µM; AID 602449, 2012; Ca2+ swelling absorbance, 30 min; actives 1.4% (n = 360,000);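 active means inhibition of 50% or more, scaled per plate between neutral and stimulator controls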;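 further: 0% = DMSO wells given calcium and 100% = 1 mM EGTA wells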
GRIN3A LBD mod: binders of NR3A ligand-binding domain, primary screen, biophysical, differential scanning fluorimetry, uHTS. NR3A LBD differential scanning fluorimetry, Tm shift; 0% = protein alone, 100% = glycine-bound protein. Glutamate receptor ionotropic, NMDA 3A (GRIN3A) ligand-binding domain. AID 1259313, 2017. actives 2.5% (n = 340,000). Tm shift relative to glycine control, % at 25 µM;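 active means melting temperature shift of at least 10% of the positive control shift, at one fixed dose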
Active calls of the source: *; i = inactive; ? = inconclusive; / = not tested or not shown; + = active, no number.

SMILES	Myeloid diff MLP	FAS TE block	rCAG binder	MPTP block	GRIN3A LBD mod
Cc1ccc(NS(=O)(=O)c2ccc(NC(=O)c3ccc(Br)o3)cc2)c(C)c1	i	26	13	37	11*
Cc1[nH]c2ccccc2c1C(=O)CSc1nccc(=O)[nH]1	i	-4	1	1	-2
O=C(Cc1cccc2ccccc12)NCC1CCCO1 (stereo not given)	i	-10	-5	-4	13*
Cn1nc(CC(=O)NCc2ccc(C(F)(F)F)cc2)c2ccccc2c1=O	i	2	2	45	-4
COc1cccc(/C=C2/C(=O)NN(c3ccccc3)C2=O)c1	i	-3	16	2	-1
COc1ccccc1NCC(=O)N/N=C/c1c(O)ccc2ccccc12	i	7	25	1	16*
COc1ccccc1NCC(O)Cn1c2ccccc2c2ccccc21 (stereo not given)	i	36	3	7	11*
O=C(NC(=S)Nc1ccccc1Br)c1ccco1	i	0	1	0	1
COc1ccc(OC)c(CN2C(=O)CSCC2(C)c2nnnn2C2CCCC2)c1 (stereo not given)	/	/	1	/	/
COc1ccccc1CNC(=O)COC(=O)c1ccc(-n2cnnn2)cc1	i	-5	1	-1	1
CCCN(CC1CC1)C(=O)CN1C(=O)C2CCCCN2C(=O)c2ccccc21 (stereo not given)	/	/	0	/	/
CCCc1cc(=O)[nH]c(SCC(=O)Nc2cccc3ccccc23)n1	/	-1	18	0	2
CC(C)Nc1nc(-c2ccccc2F)c2sc(-c3ccccc3)cc2n1	i	16	4	0	/
O=C(NN/C(=N/S(=O)(=O)c1ccc(Cl)cc1)c1ccccc1)c1ccc(O)cc1	i	-6	3	-1	37*
COc1cc(NC(=O)CN2C(=O)C(=O)N(CC(C)C)C2=O)cc(OC)c1	i	-6	2	1	29*
CCOC(=O)Cn1c(=NC(=O)c2sc3ccccc3c2Cl)sc2cc(S(N)(=O)=O)ccc21	i	-1	14	4	3
O=C(c1ccc(S(=O)(=O)Cc2cc(F)ccc2F)c([N+](=O)[O-])c1)N1CCCCC1	+	0	1	2	-1
Cc1c(CNCC(C)c2ccccc2)c(C(=O)O)c(C)n1Cc1ccccc1 (stereo not given)	i	-4	-2	0	-3
O=[N+]([O-])c1ccc(-c2cnc(SCc3ccccc3Cl)[nH]2)cc1	i	9	7	37	13*
CC(=O)Nc1ccccc1OCC(=O)N(Cc1ccccc1)C(C)C	+	-4	-1	0	-3
Cc1cccc(NC(=O)Nc2ccc(S(N)(=O)=O)cc2)c1	i	-2	4	-1	5
CCCc1c(C)[nH]c2ccc(C(=O)O)cc2c1=S	i	0	45*	2	0
O=C(N/N=C/c1ccccc1)c1c(O)c2ccccc2[nH]c1=O	i	-6	2	3	2
COc1cc(OC)cc(C(=O)NNC(=O)C(CCC(N)=O)NS(=O)(=O)c2ccc(Cl)cc2)c1 (stereo not given)	i	-8	2	-1	0
Cc1ccc(C)c(OCCC(=O)N2CCN(S(=O)(=O)c3ccc([N+](=O)[O-])cc3)CC2)c1	i	30	0	0	1
SMILES	Myeloid diff MLP	FAS TE block	rCAG binder	MPTP block	GRIN3A LBD mod
Cc1ccccc1NC(=O)N(O)C1(C#N)CCCCC1	?	-8	1	1	15*
Cc1c(C(=O)NCc2ccc(C(C)C)cc2)sc(=O)n1Cc1ccc(S(=O)(=O)N(C)C)cc1	+	29	7	6	/
COc1ccc(NC(=O)C2CCN(S(=O)(=O)c3c(C)noc3C)CC2)cc1Cl	i	2	4	1	16*
Cc1cc(C(=O)N/N=C/c2ccc(-c3cccc(Br)c3)o2)n[nH]1	i	6	12	4	15*
COc1ccc(NC(=O)/C(C#N)=C\c2ccc(-c3cc(C(=O)O)ccc3C)o2)cc1	i	-2	59*	0	1
O=C(NCc1ccco1)c1cc(-c2ccccc2)on1	i	-5	-2	1	11*
CCCCCC(=O)N1C[C@H](n2cc(COC(=O)c3ccccc3)nn2)[C@@H](O)C[C@@H]1c1ccc(OC)cc1	i	12	3	0	/
C[C@]12C(=O)N(c3ccccc3)C(=O)N1[C@@H]1c3ccccc3OC[C@@H]1[C@H]2c1ccccc1	i	20	-4	1	1
CC(C)CCN=CC1=C(O)CC(c2ccccc2)CC1=O (stereo not given)	i	-10	-8	0	-2

Screening results as filed in PubChem.
